According to PubChem BioAssay (Tox21):
Records with an inconclusive call do not appear. Active and inactive are the calls of the source. The call rests on the fitted dose curve; in most records, active means well fitted cell-killing curve with a large enough effect in the repeat runs; inconclusive means weak or mixed curves, or effect the other way; inactive means no such curve, though single readings can be large or run the other way.

assay: qHTS assay to identify small molecule agonists of the vitamin D receptor (VDR) signaling pathway - cell viability counter screen (AID 743224); settings: VDR-bla HEK293T viability, CellTiter-Glo luminescence, 16 h; series mostly up to 62.6 µM; further: nearly all actives have a fitted effect of over 50% in size
Description: U.S. Tox21 Program National Center for Advancing Translational Sciences [NCATS] NIH Chemical Genomics Center [NCGC] U.S. Environmental Protection Agency [EPA] National Institutes of Environmental Health Sciences [NIEHS] National Toxicology Program [NTP] U.S. Food and Drug Administration [FDA] Tox21 Assay Overview: The vitamin D receptor (VDR), a member of nuclear hormone receptor superfamily, plays a critical role in calcium homeostasis and bone metabolism. It is also involved in cell differentiation and growth, and thrombogenicity. […] The cytotoxicity of the Tox21 compound library against the VDR-bla cell line was tested in parallel by measuring the cell viability using CellTiter-Glo assay (Promega, Madison, WI) in the same wells.
Tox21 Assay Protocol Summary: VDR-bla cells were dispensed at 2,000 cells/6 uL/well into black wall/clear-bottom 1536-well plates using a Multidrop Combi (Thermo Fisher Scientific, Waltham, MA) dispenser. After the assay plates were incubated at a 37C and 5% CO2 for 4 h, 23 nL of compounds dissolved in DMSO, positive controls or DMSO only was transferred to the assay plate by a Pintool station (Kalypsys, San Diego, CA). The plates were incubated at 37C and 5% CO2 for 16 h. After 1 uL of LiveBLAzerTM B/G FRET substrate was added using a Bioraptr Flying Reagent Dispenser (FRD) workstation (Beckman Coulter, Indianapolis, IN, USA), the plates were incubated at room temperature for 2 h, and fluorescence intensity was measured by an Envision plate reader (PerkinElmer, Shelton, CT). For cell viability readout that measures cytotoxicity, 3 ul/well of CellTiter-Glo reagent was added into the assay plates using a FRD. After 30 min incubation at room temperature, the luminescence intensity in the plates was measured using a ViewLux (PerkinElmer) plate reader.
On the % scale 0 is the no-effect control and ±100 the full control effect.

Structure (SMILES)	outcome	activity change, negative = cytotoxicity
CC1=C(C(=O)O)N2C(=O)[C@@H](NC(=O)[C@H](N)c3ccccc3)[C@H]2SC1	inactive	
CC(=O)C1C(=O)C=C(C)OC1=O (stereo not given)	inactive	
O=C(O)CSCC(=O)NC1CCSC1=O (stereo not given)	inactive	
OC[C@@H](O)C(O)[C@@H](O)CO (stereo not given in full)	inactive	
CC(O)COC(C)(C)C (stereo not given)	inactive	
CCCC(=O)OCCC(C)CCC=C(C)C (stereo not given)	inactive	
Cc1ccnc(N)c1	inactive	
CCOc1ccccc1OCC1CNCCO1 (stereo not given)	inactive	
O=C[O][Al]([O]C=O)[O]C=O	inactive	
CC(C)C1OCCN1CCOC(=O)NCCCCCCNC(=O)OCCN1CCOC1C(C)C (stereo not given)	inactive	
CO/N=C(/C(=O)N[C@@H]1C(=O)N2C(C(=O)[O-])=C(C[n+]3ccn4ncccc43)CS[C@H]12)c1nsc(N)n1	inactive	
O=C(CN1CCNCC1)NC1CCCCC1	inactive	
Cc1ccccc1C(N)=O	inactive	
c1ccc(-c2nn[nH]n2)cc1	inactive	
CN(C)CCCCl	inactive	
CC(=O)C(C)O (stereo not given)	inactive	
CC(C)c1ccc(C=O)cc1	inactive	
Cc1c(Cl)cccc1Cl	inactive	
CC(C)=CCC/C(C)=C/COC=O	inactive	
C=Cc1ccc(C(C)(C)C)cc1	inactive	

Structure (SMILES)	outcome	activity change, negative = cytotoxicity
CCNC(=O)NCc1cccc(Cl)c1	inactive	
C[C@]12CCC(=O)C=C1CC[C@H]1[C@@H]3CC[C@](O)(C(=O)CO)[C@@]3(C)C[C@H](O)[C@@]12F	inactive	
NCc1ccc(S(N)(=O)=O)cc1	inactive	
CCCCCCCCCOC(=O)CCCCC(=O)OCCCCCCC	inactive	
Cc1c(C(=O)c2c[nH]n(C)c2=O)ccc(S(C)(=O)=O)c1C1=NOCC1	inactive	
CN(C)CCN(C)CCO	inactive	
Cc1ccc(C(C)NC(=O)[C@@H](NC(=O)OC(C)C)C(C)C)cc1 (stereo not given in full)	inactive	
COC(C)(OC)OC	inactive	
CC(C)(C)NC[C@H](O)COc1cccc2c1CCCC2=O	inactive	
O=S(=O)(O)c1ccc2c(N=Nc3ccc(S(=O)(=O)O)c4ccccc34)c(O)c(S(=O)(=O)O)cc2c1		-0.166% [at 5.95 µM] (inactive)
CCCCCCCCCCCCCCCCCCOCCO	inactive	
CCCCCCC1(C)CCC(=O)O1 (stereo not given)	inactive	
Fc1ccccc1	inactive	
C[C@@H](O)C(=O)O	inactive	
CCC(=O)c1c(O)cc(O)cc1O	inactive	
CCCCCCCCCCCCCCC(=O)NC(CO)CCCCCCCCCCCCCC (stereo not given)	inactive	
c1ccc2cnccc2c1	inactive	
CCCCCc1cccc(=O)o1	inactive	
O=C=NCC1CCCC(CN=C=O)C1 (stereo not given)	inactive	
CC(=O)c1cc(C)oc1C	inactive	
